# From ChEMBL document CHEMBL4513216, “Probing the Open Global Health Chemical Diversity Library for Multistage-Active Starting Points for Next-Generation Antimalarials” (ACS Infect Dis, 2020)
# The campaign covered roughly 68,000 compounds. About 2,700 (4%) showed an effect of 50% or more. Many of the other results were omitted from the sample, so strong results are more common in it than they were.
# System: Plasmodium berghei
# Assay: Screen against P. berghei liver stage (PbLuc), transformed with Luciferase, at 2uM
# Format: functional, HepG2
# Settings: tested at 2 uM
row,Compound,INHIBITION [%]
1,CCCn1nc2c(cc1=O)CN(Cc1cc(C)on1)CC2,-1.79
2,CC(=O)N1CCC2(CCN(S(=O)(=O)c3ccccc3)CC2)C1,11.18
3,COCc1cc(NCCc2ccc(S(N)(=O)=O)cc2)n2nccc2n1,32.88
4,CN(C)CCNC(=O)c1ccc(OC2CCN(C(=O)CO)CC2)c(Cl)c1,14.63
5,NC(=O)c1ccc(CNC(=O)Nc2cn[nH]c2)cc1,26.06
6,Cc1n[nH]c(C)c1C1COCCN1C(=O)Cc1cccc(F)c1 (centres undefined),13.24
7,CC(=O)c1c(F)cccc1NCC(O)c1ccc(F)c(F)c1 (centres undefined),4.26
8,CC(C)CC(C#N)NC(=O)COC1CCCCC1 (centres undefined),30.23
9,CC1c2ccsc2CCN1Cc1cc2c(cc1O)OCO2 (centres undefined),12.7
10,Cc1nc(CCN(C)C(=O)CN2CCCCCC2)no1,51.9
11,CN(CC(=O)N1CCOC(CCc2ccccc2)C1)Cc1ccccn1 (centres undefined),3.94
12,COc1ccccc1CC(=O)NC(C)c1nc2cccnc2n1C(C)C (centres undefined),24.44
13,CN(Cc1nc2ccccc2[nH]1)C(=O)CN(C)c1ccc(Cl)cn1,60.71
14,CN1C[C@H](O)[C@]2(CCN(Cc3ccc(F)c(F)c3)C2)S1(=O)=O,6.4
15,O=C(c1ccc[nH]1)N1CCc2ccc(S(=O)(=O)N3CCOCC3)cc2C1,-19.95
16,CN(C)S(=O)(=O)N1C[C@H]2CC[C@@H](C1)N(Cc1cccc(C#N)c1)C2,-19.83
17,CN1C(=O)C2(CC(=O)Nc3c2cnn3C(C)(C)C)c2c(Cl)cccc21 (centres undefined),-20.78
18,Cn1cc(CN2CCO[C@@H]3CN(Cc4ccoc4)C[C@@H]3C2)cn1,-0.35
19,COC(=O)[C@@H]1Cc2ncn(C)c2CN1S(=O)(=O)c1ccc(Cl)cc1,57.85
20,Cn1cnc2c1CCN(Cc1cccc(OCC(N)=O)c1)C2,3.9
21,CC(c1cccc(-c2ncc(C#N)c(N)n2)c1)N(C)C (centres undefined),-38.96
22,CC(NC1CCSCC1)c1ccccc1-n1cccn1 (centres undefined),27.52
23,CCOCCN1CCN(CC(=O)N2CCCC2)CC1CC (centres undefined),-9.17
24,COCC(=O)N1C[C@@H]2CCCO[C@@H]2[C@H](N(C)Cc2ccco2)C1,-17.76
25,Cc1cc2c(cc1Cl)C=CC1(CCN(CC(=O)N3CCCC3)CC1)O2,-28
26,CC(C)N1CC[C@H]2[C@H](C[C@@H](Cn3cccn3)N2c2nccs2)C1,34.42
27,c1csc(C(CNCc2cccc3c2OCO3)N2CCOCC2)c1 (centres undefined),42.62

row,Compound,INHIBITION [%]
1,CC(=O)N1CCC2(CC1)NC(=O)[C@H]1CN(Cc3cccnc3)C[C@H]12,56.76
2,CNC(=O)CN1CCCC12CCN(C(=O)c1ccsc1)CC2,24.15
3,CC(C)N(C)Cc1nnc2n1CCCN(c1cnccn1)C2,20.01
4,COc1ccc(Cl)cc1CC(=O)NS(=O)(=O)c1ccc(C(N)=O)cc1,58.96
5,Cc1noc(C)c1CN1C[C@@H](OCc2ccccn2)[C@H]2OCCC[C@H]21,-44.88
6,CCC(=O)Nc1cc(Cl)ccc1C(=O)N(C)Cc1noc(CC)n1,1.1
7,Cc1nn(C)c(C)c1C1CCCN1CC(=O)NCc1ccccn1 (centres undefined),-29.54
8,Cc1nc(C)n(CC2CCCN2Cc2ncc(C(C)(C)C)o2)n1 (centres undefined),-39.72
9,c1ccc(Cn2cc3c(n2)C(CNCC2CCOCC2)OCC3)nc1 (centres undefined),26.66
10,CCCS(=O)(=O)c1ncc(CN2CCC(C)CC2)n1CC1CCCO1 (centres undefined),70.81
11,COc1cccc2c1OCC(C(=O)N(Cc1ccncc1)CC(C)C)C2 (centres undefined),17.2
12,COc1ccc(C(=O)N2CCN(c3cc(CCN)nc(C)n3)CC2)cc1,-10.41
13,CC(C)C(=O)N1CCC2(CC1)NC(=O)[C@H]1CN(Cc3cccnc3)C[C@H]12,37.54
14,Cc1ccc([C@@H]2CN(S(=O)(=O)N3CCC(C)CC3)C[C@H]2N(C)C)cc1,65.1
15,CSCCC(NC(N)=O)C(=O)NCc1ccc(-n2cccn2)cc1 (centres undefined),50.42
16,CN(C)C(=O)COCC1CN(Cc2ccco2)Cc2ncn(C)c21 (centres undefined),-45.9
17,Cc1c(NC(=O)c2cnc[nH]2)cccc1C(=O)NC(C)(C)C,5.41
18,O=C(NCCN1CCOCC1)c1ccc(-c2ccc(F)cc2)nc1O,58.75
19,Cc1nc(NCc2nonc2C)cc(C(C)Cn2nc(C)c(C)c2C)n1 (centres undefined),84.94
20,Cc1cccc(S(=O)(=O)N2CSCC2C(=O)NC(C)(C)C)c1 (centres undefined),55.18
21,Cc1ccsc1CN1CCc2c(nc(N3CCCCC3C)[nH]c2=O)C1 (centres undefined),-17.99
22,O=C(C1CCC2(CCN(Cc3cccnc3)CC2)CO1)N1CCCC1 (centres undefined),-84.83
23,COc1cccc(C(=O)N(C)C(C)c2c(C)n[nH]c2C)c1OC (centres undefined),50.63
24,CCC1=N[C@@]2(CC[C@@H]3CN(Cc4ccc(F)cc4)C[C@@H]32)C(=O)N1C,-22.23
25,Cc1ccc(CCNc2ncc(C)c(-c3ccnn3C)n2)s1,-33.54
26,CC(C)c1nc(C(=O)N2CCCC(N)CC2)cs1 (centres undefined),-66.05
27,O=C(Nc1cn[nH]c1)N1CCN(CCSc2ccccc2)CC1,-11.24
